The source of these data is PubChem BioAssay (EPA / NIEHS).

Values joined by “and” are separate entries in the source; they are usually repeats but may differ in a detail not shown here. Equal values may be shown once. Inconclusive results are not listed. Active and inactive are the calls of the source. How the source made its calls, unless noted: active means hit-call score of the fitted dose curve at least 0.9, where 1 is the maximum; inactive means score below 0.9.

Experiment [1] is described as follows: UKN2_HCS_IMR90_cell_viability: Viability Assessment in the University of Konstanz (UKN) Leist Lab Neural Crest Cell Migration Assay in human induced IMR90 Pluripotent Stem Cells (UKN2) (AID 2284233).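 Further: cells exposed to compound for 24 h after a 24 h migration phase.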 The gist of the method:
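After calcein-AM/Hoechst staining, viability is quantified by high-content fluorescence imaging, relative to DMSO, in iPSC (IMR90)-derived neural crest cells. Exposure lasts 24 h, starting after a 24 h migration period on PLO/laminin/fibronectin coating.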

A short description of experiment [2]: UKN4_HCS_LUHMES_cell_viability: Viability Assessment in the University of Konstanz (UKN) Leist Lab Neurite Outgrowth Assay in human LUHMES cells (UKN4) (AID 2284232). The gist of the method:
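Cells switched to differentiation medium at day 0, replated on day 2 in medium lacking cAMP and GDNF, and compound-treated once attached. Live staining began 23.5 h later, imaging followed at 24 h.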

Read-out in experiment [3]: Secreted IgG (sIgG), gene 3500
Briefly: BSK_BT_sIgG: BioMAP Diversity Plus: BT Assay for Secreted IgG (sIgG) Biomarker Activity (AID 2284226). Conditions: primary human B cells with PBMC. The gist of the method:
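Cells (B cells with peripheral blood mononuclear cells) are dosed, cultured 24 h, then supernatant IgG is measured by ELISA. DMSO serves as negative control; curves are fitted for signal increase.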

Experiment [4] in a line: BSK_BT_Bcell_Proliferation: Viability Assessment in the BioMAP Diversity Plus: BT Assay for B cell Proliferation (AID 2284227). As to conditions: primary human B cells with PBMC. The gist of the method: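 SRB-based protein staining (0.1% SRB after 10% TCA fixation, 560 nm) quantifies proliferation in human B cells co-cultured with PBMC, 72 h post-dosing, with signal gain scored relative to DMSO negative control.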

Read-out in experiment [5]: Interleukin 6 (IL6), IL6 (gene 3569)
The experiment can be described thus: BSK_BT_xIL6: BioMAP Diversity Plus: BT Assay for Interleukin 6 (IL6) Biomarker Activity (AID 2284228). Conditions: primary human B cells with PBMC. The gist of the method: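 Human B cell/PBMC co-culture; secreted IL-6 quantified by Luminex xMAP 24 h after chemical dosing, fitted relative to DMSO. Parallel PBMC viability by Alamar Blue after 1 h pretreatment, 20 ng/mL SEB and TSST-1, 90 h incubation.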

Read-out in experiment [6]: Interleukin 17A (IL17A), IL17A (gene 3605)
The experiment can be described thus: BSK_BT_xIL17A: BioMAP Diversity Plus: BT Assay for Interleukin 17A (IL17A) Biomarker Activity (AID 2284229). As to conditions: primary human B cells with PBMC. The gist of the method: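 Co-culture of human B cells and PBMC, dosed for 24 h in 96-well format. Secreted IL-17A measured with Luminex xMAP; gain-direction fitting against DMSO as baseline.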

Read-out in experiment [7]: Tumor necrosis factor (Homo sapiens) (UniProt P01375)
The experiment can be described thus: BSK_BT_xTNFa: BioMAP Diversity Plus: BT Assay for Tumor necrosis factor alpha (TNF-alpha) Biomarker Activity (AID 2284230). As to conditions: primary human B cells with PBMC. The gist of the method:
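Compounds were added to a B cell plus PBMC co-culture, and after 24 h secreted TNF-alpha was quantified with Luminex xMAP technology, with responses fitted upward from the DMSO control.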

Read-out in experiment [8]: Vascular cell adhesion molecule 1 (VCAM1), VCAM1 (gene 7412)
Briefly: BSK_MyoF_VCAM1: BioMAP Diversity Plus: MyoF Assay for Vascular cell adhesion molecule 1 (VCAM1) Biomarker Activity (AID 2284231). Conditions: primary human lung fibroblasts. The essentials:
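Primary human lung fibroblasts (BioMAP MyoF system) dosed with chemical, VCAM-1 measured by ELISA 24 hours later. Fitted in the positive direction against DMSO; parallel SRB staining assessed cytotoxicity.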

The nature of experiment [9]: TAMU_HCS_1.5hr_SingleDonor1434_Cytotoxicity: Cytotoxicity Assessment using High-content Screening (HCS) Fluorescent Imaging for the Texas A&M University (TAMU) 1.5-hr Human Induced Pluripotent Stem Cell (iPSC)-derived Cardiotoxicity Assay (AID 2284234; active means hit-call score of the fitted dose curve at least 0.9, where 1 is the maximum). The gist of the method:
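Nuclear counts from Hoechst 33342 imaging define cytotoxicity here, with EC10 (10% cell-count loss relative to DMSO) as point of departure. iPSC cardiomyocytes received 0.2-100 uM test chemical in 0.5% DMSO for 1.5 h at 37 C.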

The nature of experiment [10]: TAMU_PeakParms_SingleDonor1434_QT: Texas A&M University (TAMU) 1.5-hr Human Induced Pluripotent Stem Cell (iPSC)-derived Cardiomyocytes Calcium (Ca+2) Flux Assay for Cardiotoxicity: QT (decay-rise ratio) (AID 2284235; active means hit-call score of the fitted dose curve at least 0.9, where 1 is the maximum). The essentials: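 Decay/rise ratio of calcium-flux fluorescence scored after 90 min exposure (37C) of donor 1434 iPSC cardiomyocytes to 0.2–100 uM (0.5% DMSO). Beat-cessation and severe-notch points removed; POD is EC05, a 5% rise over DMSO.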

Sequence of Tumor necrosis factor (Homo sapiens) (P01375 whole entry, looked up): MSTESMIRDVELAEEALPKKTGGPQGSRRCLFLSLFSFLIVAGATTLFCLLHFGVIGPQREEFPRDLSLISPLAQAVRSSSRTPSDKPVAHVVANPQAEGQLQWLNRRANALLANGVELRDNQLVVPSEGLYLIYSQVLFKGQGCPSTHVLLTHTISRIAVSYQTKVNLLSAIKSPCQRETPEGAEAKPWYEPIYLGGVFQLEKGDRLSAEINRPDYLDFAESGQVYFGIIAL

For the compound `CCOP(=O)(NC(C)C)Oc1ccc(SC)c(C)c1` (stereo not drawn), the compound was classed as inactive in experiment [1].
On the same count and under the same terms, as for `CCCCSP(=O)(SCCCC)SCCCC`, the entry is “inactive”.
Turning to `CC(C)N(C(=O)SCC(Cl)=C(Cl)Cl)C(C)C`, in experiment [2], the AC50 is 19300 nM (active).
For `COP(=O)(OC)OC(Br)C(Cl)(Cl)Br` (stereo not drawn), the AC50 in experiment [1] is 21.6 µM (active).
As to `CCOP(=O)(OCC)Oc1cc(C)nc(C(C)C)n1`, the compound was called inactive in experiment [1].
Take `CCOC(=O)CC(SP(=O)(OC)OC)C(=O)OCC` (stereo not drawn): the compound was classed as inactive in [2] and in [1].
For `CC[C@H](C)[C@H]1O[C@]2(C=C[C@@H]1C)C[C@@H]1C[C@@H](C/C=C(\C)[C@@H](O[C@H]3C[C@H](OC)[C@@H](O[C@H]4C[C@H](OC)[C@@H](NC)[C@H](C)O4)[C@H](C)O3)[C@@H](C)/C=C/C=C3\CO[C@@H]4[C@H](O)C(C)=C[C@@H](C(=O)O1)[C@]34O)O2`, the half-maximal activity concentration (AC50) in [2] is 1760 nM (active); in [1] it was 3.1 µM (active) and 3.81 µM (active).
For the compound `CON=C(C(=O)OC)c1ccccc1CON=C(C)c1cccc(C(F)(F)F)c1`, the AC50 in [1] is 50 µM (active).
As for `CN(C)[C@@H]1C(=O)C(C(N)=O)=C(O)[C@@]2(O)C(=O)C3=C(O)c4c(O)cccc4[C@@](C)(O)[C@H]3[C@H](O)[C@@H]12`, the outcome in experiment [3], in [4], in experiment [5], in experiment [6], in experiment [7] and in [8] was inactive. Besides, the concentration at half-maximal activity (AC50) in [1] was 90 µM (active).
With `CCOP(=S)(Oc1cnc(C(C)(C)C)nc1)OC(C)C` (stereo not drawn), in experiment [1], the result was inactive.
In the case of `CC(=NC#N)N(C)Cc1ccc(Cl)nc1`, the compound was classed as inactive in [2] and in experiment [1].
Take `CCOP(=S)(OCC)Oc1ccc([N+](=O)[O-])cc1`: the compound was classed as inactive in [9] and in [10].
With `O=[N+]([O-])c1cc(C(F)(F)F)c(Cl)c([N+](=O)[O-])c1Nc1ncc(C(F)(F)F)cc1Cl`, the AC50 in [3] was 282 nM (active); in experiment [4], 2570 nM (active); in [5], 3720 nM (active); in experiment [6], 730 nM (active); in [7] it was 3970 nM (active); in experiment [8], 2530 nM (active). Further, in experiment [1], the concentration at half-maximal activity (AC50) is 1.48 µM (active).
Turning to `CCOP(=S)(OCC)OC(Cl)C(Cl)(Cl)Cl` (stereo not drawn), in [1], the call was inactive.
On the same count and under the same terms, as for `CCCSP(=O)(OCC)SCCC`, the entry is “inactive”.
With `C=C(C)[C@H]1Cc2c(ccc3c2O[C@@H]2COc4cc(OC)c(OC)cc4[C@@H]2C3=O)O1`, the half-maximal activity concentration (AC50) in experiment [9] is 10 nM (active). In addition, the outcome in [10] was inactive.

What is called AC50 is the concentration giving half of the maximal activity seen.
